Data published in PubChem BioAssay (EPA / NIEHS).
Inconclusive results are not listed. Where a structure was tested more than once in an assay, its records may differ in their call. Calls of active or inactive are those of the source. How the source made its calls: active means hit-call score of the fitted dose curve at least 0.9, where 1 is the maximum; inconclusive means response in the unintended direction; inactive means score below 0.9.

test: Tanguay_ZF_120hpf_JAW_legacy: (Legacy) Oregon State University Tanguay Lab 120 Hour Post-fertilization zebrafish Assay for Jaw Malformation (AID 2283638)
Method: Tanguay_ZF_120hpf_legacy is a whole embryo, multiplexed endpoint assay using zebrafish larvae exposed for 120 hours post fertilization on a 96-well plate.Tanguay_ZF_120hpf_JAW_legacy is one of one assay component(s) measured or calculated from the Tanguay_ZF_120hpf_legacy assay. It is designed to make measurements of zebrafish development as detected with brightfield microscopy of developing zebrafish embryos.Data from the assay component Tanguay_ZF_120hpf_JAW_legacy was analyzed into 1 assay endpoints. This assay endpoint, Tanguay_ZF_120hpf_JAW_legacy, was analyzed in the positive analysis fitting direction relative to DMSO as the negative control and baseline of activity. Using a type of morphology reporter, gain-of-signal activity can be used to understand changes in developmentals as they relate to the whole embryo. To generalize the intended target to other relatable targets, this assay endpoint is annotated to the zebrafish development intended target family, where the subfamily is embryonic jaw development.
Zebrafish husbandry: Tropical 5D wild-type adult zebrafish were housed in at an approximate density of 1000 per 100 gallon tank at the Sinnhuber Aquatic Research Laboratory, Oregon State University, Corvallis, OR. Each tank was kept at standard laboratory conditions of 28C on a 14-h light/10-h dark photoperiod in fish water consisting of reverse osmosis water supplemented with a commercially available salt (Instant Ocean). Spawning funnels were placed into the tanks the night prior, and embryos were collected and staged. To increase bioavailability, the chorion was enzymatically removed using pronase (63.6mg/ml, >/= 3.5U/mg, Sigma-Aldrich: P5147) at 4 hours post fertilization (hpf) using a custom automated dechorionator.Chemical exposures: Six hpf dechorionated embryos were placed 1 embryo per well in a 96-well plate prefilled with 90 ul of EM using automated embryo placement systems (AEPS). Ten microliters of each row of dilution plate 2 was added to 2 exposure plates. The final DMSO concentration used was 0.64% (vol/vol). Thirty-two embryos were also exposed to 5uM trimethyltin chloride (positive control). Plates were sealed to prevent evaporation and foil covered to reduce light exposure and kept in a 28C incubator. Embryos were statically exposed until 120 hpf. At 24 hpf, embryos were assessed for photomotor response using a custom photomotor response analysis tool (PRAT) and for developmental toxicity endpoints (MO24: mortality at 24 hpf, DP: developmental progression, SM: spontaneous movement, and NC: notochord distortion). At 120 hpf, locomotor activity was measured using Viewpoint Zebralab and assessed for 18 endpoints. Zebrafish acquisition and analysis program (ZAAP), a custom program designed to inventory, acquire, and manage zebrafish data, was used to collect developmental endpoints as either present or absent (i.e., binary responses were recorded). If mortality occurred for an embryo (at either 24 or 120 hpf), the non-mortality endpoints were not measured.

| Compound | AC50 | outcome |
| --- | --- | --- |
| O=C1C2(Cl)C3(Cl)C4(Cl)C(Cl)(Cl)C5(Cl)C3(Cl)C1(Cl)C5(Cl)C24Cl (stereo unspecified) | 8.93 µM (active) |  |
| CN(C)N=O |  | inactive |
| ClCC(Cl)CCl |  | inactive |
| Oc1cccc2cccnc12 |  | inactive |
| CC12CC1(C)C(=O)N(c1cc(Cl)cc(Cl)c1)C2=O (stereo unspecified) |  | inactive |
| ClC1(Cl)C2(Cl)C3(Cl)C4(Cl)C(Cl)(Cl)C5(Cl)C3(Cl)C1(Cl)C5(Cl)C24Cl (stereo unspecified) |  | inactive |
| Cc1ccccc1N |  | inactive |
| CCC(C)(C)c1ccc(O)c(C(C)(C)CC)c1 |  | inactive |
| O=C(O)C(F)(F)C(F)(F)C(F)(F)C(F)(F)C(F)(F)C(F)(F)C(F)(F)C(F)(F)C(F)(F)C(F)(F)F |  | inactive |
| CC(=O)[O][Hg][c]1ccccc1 |  | inactive |
| NC(=O)O |  | inactive |
| CCOP(=S)(OCC)SCSP(=S)(OCC)OCC |  | inactive |
| COc1cc(-c2ccc(N)c(OC)c2)ccc1N | 47 µM (active) | inactive |
| O=C(Nc1ccc2[nH]ccc2c1)c1cc2cc(F)ccc2n1Cc1cccc(F)c1 |  | inactive |
| O=C(O)C(F)(F)C(F)(F)C(F)(F)C(F)(F)C(F)(F)C(F)(F)F |  | inactive |
| O=[N+]([O-])c1ccc(O)c([N+](=O)[O-])c1 |  | inactive |
| Cn1sc(Cl)cc1=O |  | inactive |
| CC(C)(C)c1cc(O)ccc1O |  | inactive |
| O=c1[nH]c(=O)[nH]c(=O)[nH]1 |  | inactive |
| CC(C)(c1ccccc1)c1ccc(O)c(C(C)(C)c2ccccc2)c1 |  | inactive |
| CC(C)(OO)c1ccccc1 |  | inactive |
| C=C(C)C(=O)[O][Sn]([CH2]CCC)([CH2]CCC)[CH2]CCC |  | inactive |
| CCN1CCC2(CC1)COc1cc3c(cc12)N(C(=O)c1ccc(-c2ccc(-c4nnc(C)o4)cc2C)cc1)CC3 |  | inactive |
| CCCCCCCCc1ccc(O)cc1 |  | inactive |
| C[C@]12CCC(=O)C[C@@H]1CC[C@@H]1[C@@H]2CC[C@]2(C)[C@@H](O)CC[C@@H]12 |  | inactive |
| CCC(=O)C(CC(C)N(C)C)(c1ccccc1)c1ccccc1 (stereo unspecified) | 34.4 µM (active) |  |
| CCOP(=S)(OCC)Oc1nc(Cl)c(Cl)cc1Cl |  | inactive |
| O=C(O)C(Cl)(Cl)Cl |  | inactive |
| C=CC(=O)OCCCCCC(C)C |  | inactive |
| C[C@@H]1C[C@@H]([C@H](O)CC2CC(=O)NC(=O)C2)C(=O)[C@@H](C)C1 |  | inactive |
